Measurements reported in PubChem BioAssay AID2546 (National Center for Advancing Translational Sciences (NCATS), 2010).
About 11,000 (3.5%) of roughly 310,000 compounds were called active. Roughly 8% stayed inconclusive and do not appear here. Calls come from the whole dose curve; as a rule, active = well fitted inhibition curve with a large enough effect; inconclusive = small, poorly fitted or top-dose-only effect, or effect the other way; inactive = flat fitted curve, though single readings scatter. Shown is part of a subset that was picked to be rich in actives. Where a call stands in place of a potency, no number is given.

test: VP16 counterscreen qHTS for inhibitors of ROR gamma transcriptional activity; details: Drosophila S2 Gal4-VP16 UAS-luciferase, luminescence, 20 h; series mostly up to 53.6 µM;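 note: Gal4-VP16 expression switched on by copper sulfate through the metallothionein promoter; nearly all actives have a fitted effect of over 50% in size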
Potency is the fitted concentration of half-maximal effect.

SMILES | Potency
O=C(O)c1ccccc1C(=O)Nc1nc(-c2ccccc2)cs1 | inactive
CCOc1cc(C2/C(=C(/O)c3ccc(S(=O)(=O)N4CCCCC4)cc3)C(=O)C(=O)N2CCOC)ccc1O (centres undefined) | inactive
COc1cccc2sc(NNC(=O)c3nc4ccccc4s3)nc12 | 2 µM (active)
Cc1nc(Cl)cc(N/N=C/c2ccccc2)n1 | inactive
COc1ccc(NC(=S)NCC2CCN(c3ccc(OC)cc3)C2)cc1 (centres undefined) | 4.47 µM (active)
COc1ccc(C(=O)CSc2nnc(COc3ccccc3)n2Cc2ccco2)cc1 | inactive
CCS(=O)(=O)N1Cc2ccccc2CC1C(=O)Nc1nc2ccc(F)cc2s1 (centres undefined) | 11.2 µM (active)
C=C(C)COc1ccc(-c2nc(N)ncc2-c2ccccc2OC)c(O)c1 | inactive
C/C(=N\NC(=O)Cc1ccc(Cl)cc1)c1ccccn1 | 2.51 µM (active)
O=C(c1ccc(Oc2ccc(Cl)cc2)c([N+](=O)[O-])c1)N1CCCC1 | inactive
CC(C)CC(=O)Nc1ccc(Cc2ccncc2)cc1 | inactive
S=c1[nH]nc(-c2ccco2)n1/N=C/c1ccccc1 | inactive
CCn1nc(NC(=O)c2ccco2)c2cc3ccc(C)cc3nc21 | inactive
O=C(CN(c1cc(C(F)(F)F)ccc1Cl)S(=O)(=O)c1ccccc1)NCc1cccnc1 | inactive
Cc1ccc(OCCCC(=O)Nc2ccc(S(=O)(=O)Nc3cc(C)nc(C)n3)cc2)cc1 | inactive
Cc1nc([N+](=O)[O-])cn1CC(=O)Nc1ccc(Cl)cc1 | inactive
Cc1ccc(C(=O)c2coc3ccc(O)c(CN(C)C)c23)cc1 | inactive
CCNc1ncc2ncc(=O)n(Cc3cccc(OC)c3)c2n1 | 11.2 µM (active)
Cn1nccc1C(=O)NC1CCCc2c1cnn2-c1ccc(F)cc1F (centres undefined) | 0.891 µM (active)
CCOC(=O)[C@H]1[C@H]2COc3cc(OC)ccc3[C@@H]2N2C(=O)N(c3ccc(Br)cc3)C(=O)[C@@]12C | inactive
O=C(O)[C@@H]1CCCN1c1ncnc2sc3c(c12)CCC3 | inactive
Cc1c2cnn(CC(=O)NCc3ccccn3)c(=O)c2c(C)n1Cc1ccc(Cl)cc1 | inactive

SMILES | Potency
COCCNC(=S)N(CCc1c(C)[nH]c2ccc(C)cc12)Cc1cccnc1 | inactive
CC(=O)c1nn(-c2cccc(C(F)(F)F)c2)c(=O)[nH]c1=O | inactive
O=C(CCNC(=O)c1ccc([N+](=O)[O-])cc1)Nc1ccccc1N1CCOCC1 | inactive
O=C(Nc1ccc(N2CCN(C(=O)c3ccccc3)CC2)c(Cl)c1)c1cccnc1 | 17.8 µM (active)
C/C(=N\NC(=S)NCc1ccccc1)c1ccc(Cl)cc1 | 0.794 µM (active)
CCOC(=O)c1c(-c2ccccc2)oc2ccc(OCC(N)=O)cc12 | inactive
COc1cc(/C=C2\C(=N)N3N=C(CC(=O)N4CCOCC4)SC3=NC2=O)cc(OC)c1OC | inactive
C=CCNC(=S)NNC(=O)c1cc(Cl)ccc1OC | inactive
S=C(NCCc1ccccc1)Nc1ccccc1 | 17.8 µM (active)
CCC(Cc1ccccc1)NS(=O)(=O)c1ccc2c(c1)NC(=O)CS2 (centres undefined) | inactive
COc1cc2c(cc1OC)CN(C(=O)c1cc(S(=O)(=O)N3CCCCC3)ccc1Cl)CC2 | inactive
Cc1cc(C)c2nc(N(CCN(C)C)C(=O)/C=C/c3cccs3)sc2c1 | inactive
Cc1cccc(NC(=S)NCCN(C2CCCCC2)C2CCCC2)c1 | inactive
O=C(N/N=C/c1cc(Cl)cc([N+](=O)[O-])c1O)C(O)(c1ccccc1)c1ccccc1 | 0.891 µM (active)
COc1ccc2c(C)c(CCC(=O)NC3CC3)c(=O)oc2c1C | inactive
CN(C(=O)c1ccccc1)c1nccnc1C#N | inactive
CN1CCN(C(=O)CCc2nc(-c3ccc(Cl)cc3)no2)CC1 | inactive
CC(C)c1ccc(NC(=O)C2CCCN(S(=O)(=O)c3cccnc3)C2)cc1 (centres undefined) | inactive
O=C(CCN1CCN(c2ccccc2)CC1)NNC(=S)Nc1ccccc1 | inactive
CC(=O)C1(C)N(O)C(C)(C)C(c2cccs2)=[N+]1[O-] (centres undefined) | 10 µM (active)
Cc1ccc(NC(=O)Nc2cccnc2)cc1 | inactive
COc1ccc(C(=O)COC(=O)Cn2cnc3c2c(=O)n(C)c(=O)n3C)c(OC)c1 | inactive

SMILES | Potency
COC(C(=O)Nc1ccc(C(C)=O)cc1)c1ccccc1 (centres undefined) | inactive
COC(=O)C1=CN(c2ccc(F)c(F)c2)C=C(C(=O)OC)C1c1ccc([N+](=O)[O-])cc1 | inactive
O=C(Nc1cccc(C(F)(F)F)c1)c1cc(Br)cc(Br)c1O | 4.47 µM (active)
O=C(COC(=O)/C(=C/c1cccs1)c1cccs1)NCc1ccccc1Cl | 0.631 µM (active)
COc1cc(OC)c(/C=N/NC(=O)c2ccc([N+](=O)[O-])cc2)cc1Br | inactive
O=c1c(-c2cccc(Cl)c2)c[nH]n1-c1ccccc1 | inactive
Cc1ncoc1C(=O)N1CCCC(C(=O)c2ccc3c4c(cccc24)CC3)C1 (centres undefined) | inactive
CCN(CC)CC(=O)Nc1sc2c(c1C(=O)c1ccccc1C)CCC2 | 17.8 µM (active)
COc1ccc(-n2c(=O)[nH]c3cc(C(=O)NCCc4ccc(OC)c(OC)c4)ccc3c2=O)c(OC)c1 | inactive
O=C(O)C[C@@H]1NC(=O)[C@H](Cc2ccccc2)NC1=O | inactive
O=C(NC1CCCCCCC1)c1cccs1 | inactive
CCN1C(=S)N[C@@H](CCc2ccccc2)[C@H](C(=O)OC)[C@H]1C | inactive
C=C1C(=CC=C2CCC[C@@]3(C)[C@@H]2CC[C@H]3[C@H](C)CCCC(C)C)C[C@@H](O)C[C@@H]1O | inactive
CC(C)CCN(C(=O)c1csnn1)C(C(=O)NC1CCCC1)c1ccccc1 (centres undefined) | inactive
NC(=O)c1ccc(Nc2ccc3c(c2)CCC3)c([N+](=O)[O-])c1 | inactive
COc1ccc(C(=O)N/N=C(\C)CC(=O)Nc2ccc(Cl)cn2)cc1 | inactive
Cc1nc(/N=C(\N)NC(=O)NC2CCCCC2)nc2ccccc12 | 7.94 µM (active)
O=C(CN1CCCC1)Nc1sc2c(c1C(=O)Nc1ccccc1)CCCC2 | 10 µM (active)
C/C(=N\NC(=O)c1cccnc1)c1ccc(-c2ccccc2)cc1 | inactive
COc1cccc(/C=N/Nc2ccc(Cl)nn2)c1 | inactive
CCn1c(C(C)C)n[nH]c1=S | inactive
Cc1cccc(NC(=S)N2CCC(O)CC2)c1C | inactive

SMILES | Potency
Cc1cc(-c2ccc(S(=O)(=O)N3CCN(c4cccc(C(F)(F)F)c4)CC3)s2)on1 | inactive
O=C(COc1ccc(Cl)cc1)NCCS(=O)(=O)N1CCN(c2ccc(F)cc2)CC1 | inactive
CC(C)(C)C(=O)NC1CC2CCCC(C1)N2C(=O)Nc1ccccc1F (centres undefined) | inactive
COc1ccc(OCc2cc(C(=O)NCC3(C)COC3)no2)c(Cl)c1 | inactive
O=C(Nc1sc2c(c1C(=O)O)CCC2)c1ccccc1F | inactive
NC(N)=Nc1nc(-c2ccccc2)c2cc(Cl)ccc2n1 | inactive
Cn1cncc1COC(=O)c1ccc(Cl)cc1 | inactive
O=S(=O)(NCc1ccccn1)c1ccc(F)cc1 | inactive
CCc1ccc(-c2nn(-c3ccccc3)cc2CSC(=N)N)cc1 | 20 µM (active)
Cc1cc(N/N=C\c2ccc(Br)cc2)nc(-n2nc(C)cc2C)n1 | 1.41 µM (active)
Cc1c(NC(=O)Nc2ccccc2)cccc1[N+](=O)[O-] | inactive
Cc1ccc(-c2ccnc3[nH]n(-c4ccccc4)c(=O)c23)cc1 | inactive
O=C(NCc1cccc(Cl)c1)C1CCC(=O)N(C2CC2)C1 (centres undefined) | inactive
COc1ccc(CCNC(=O)C(=O)NCC2OCCN2S(=O)(=O)c2ccc(OC)c(C)c2)cc1 (centres undefined) | inactive
COC(=O)c1c(NC(=O)c2ccccc2F)sc2c1C(C(=O)OC)CC2 (centres undefined) | inactive
Cc1cn([C@H]2CC(F)[C@@H](CO)O2)c(=O)[nH]c1=O (some centres undefined) | inactive
COc1ccc(C(=O)NC(=S)N2CCCCC2c2cccnc2)cc1OC (centres undefined) | 17.8 µM (active)
CCCNC(=O)CCc1c(C)nc2c(c(C)nn2-c2ccc(C)cc2)c1C | inactive
C=CCn1c(=S)sc2c(=O)[nH]c(C)nc21 | inactive
O=S(=O)(NC1CCCCC1N1CCCCC1)c1ccc(Cl)cc1 (centres undefined) | inactive
CC1CCN(S(=O)(=O)c2ccc(NC(=O)C3CC(=O)N(c4ccccc4)C3)cc2)CC1 (centres undefined) | inactive
O=C(NC(=S)N1CCN(Cc2ccccc2)CC1)c1ccccc1 | 3.55 µM (active)

SMILES | Potency
COc1ccc(CNS(=O)(=O)c2cc(-c3cc(C)no3)ccc2C(C)C)cc1 | inactive
O=C(c1cc(-c2ccc(O)cc2)on1)N1CCOCC1 | inactive
Cc1cccc(CS(=O)(=O)c2ncc(Cl)c(C(=O)Nc3ccc(F)cc3)n2)c1 | 3.16 µM (active)
CCOc1cc2[nH]c(=S)n(Cc3ccc(C(=O)N4CCN(C)CC4)cc3)c(=O)c2cc1OCC | inactive
CN(c1ccc2nc3ccccc3c(=O)n2n1)C1CCCCC1 | 1.12 µM (active)
COc1cc(NC(=O)Nc2ccc(C)cc2)cc([N+](=O)[O-])c1 | inactive
COc1ccccc1N1CCN(C(=O)c2cc(=O)c3cc(C)ccc3o2)CC1 | inactive
CCOC(=O)CC1COCCN1C(=O)c1cc(COc2ccc(F)c(F)c2)on1 (centres undefined) | inactive
NS(=O)(=O)c1ccc(Nc2nc(-c3ccccc3)cs2)cc1 | inactive
CCn1c(C(C)NC(=O)c2ccc(C)cc2)n[nH]c1=S (centres undefined) | inactive
O=C(Nc1nc(-c2cccnc2)cs1)c1ccccc1F | inactive
CC1CCCCN1C(=O)CCS(=O)(=O)Cc1ccccc1 (centres undefined) | inactive
O=C1Nc2ccccc2/C1=C/c1ccnc2ccccc12 | inactive
Cc1ccc(C)c(NC(=O)c2cc(-c3cc(C)cc(C)c3O)n[nH]2)c1 | inactive
CN(C)c1nc(=Nc2cccc(Cl)c2)ss1 | 0.891 µM (active)
CCC(=O)N1c2ccc(S(=O)(=O)NCc3ccco3)cc2CC1C (centres undefined) | inactive
Nc1c(C(=O)NCc2ccccc2)nnn1Cc1cccc(Cl)c1 | inactive
CCC(=O)/C(=C(/O)c1ccccc1)c1nc2ccccc2[nH]1 | inactive
CCCn1c(C(Cc2ccccc2)NC(=O)COC)nc2ccccc21 (centres undefined) | inactive
CC(C)C(=O)Nc1c2c(nn1-c1ccccc1)CSC2 | inactive
COc1ccc(Cl)cc1CSc1ncn[nH]1 | inactive
